The values that follow come from PubChem BioAssay AID449739 (Vanderbilt High Throughput Screening Facility, 2010).

Out of some 100,000 compounds screened, about 4,200 (4.2%) were called active.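 Rule for the calls: active = single-dose well whose peak fluorescence ratio is a statistical outlier from its plate by either plate-standardised score or position-corrected B-score; inactive = the rest.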 Many of the other results were omitted from the sample, so actives are more common in it than they were.

The test deals with Voltage-dependent T-type calcium channel subunit alpha-1H (Homo sapiens) (UniProt O95180). The test can be described thus: Cav3.2 calcium influx blockers – cell-based, Fluo-4 calcium fluorescence, FDSS, MLSMR library, primary screen (AID 449739). The conditions noted are these: Cav3.2-expressing cells, at 10 µM, stronger effect = lower value.
Voltage-dependent T-type calcium channel subunit alpha-1H (Homo sapiens), sequence (O95180 whole entry, looked up): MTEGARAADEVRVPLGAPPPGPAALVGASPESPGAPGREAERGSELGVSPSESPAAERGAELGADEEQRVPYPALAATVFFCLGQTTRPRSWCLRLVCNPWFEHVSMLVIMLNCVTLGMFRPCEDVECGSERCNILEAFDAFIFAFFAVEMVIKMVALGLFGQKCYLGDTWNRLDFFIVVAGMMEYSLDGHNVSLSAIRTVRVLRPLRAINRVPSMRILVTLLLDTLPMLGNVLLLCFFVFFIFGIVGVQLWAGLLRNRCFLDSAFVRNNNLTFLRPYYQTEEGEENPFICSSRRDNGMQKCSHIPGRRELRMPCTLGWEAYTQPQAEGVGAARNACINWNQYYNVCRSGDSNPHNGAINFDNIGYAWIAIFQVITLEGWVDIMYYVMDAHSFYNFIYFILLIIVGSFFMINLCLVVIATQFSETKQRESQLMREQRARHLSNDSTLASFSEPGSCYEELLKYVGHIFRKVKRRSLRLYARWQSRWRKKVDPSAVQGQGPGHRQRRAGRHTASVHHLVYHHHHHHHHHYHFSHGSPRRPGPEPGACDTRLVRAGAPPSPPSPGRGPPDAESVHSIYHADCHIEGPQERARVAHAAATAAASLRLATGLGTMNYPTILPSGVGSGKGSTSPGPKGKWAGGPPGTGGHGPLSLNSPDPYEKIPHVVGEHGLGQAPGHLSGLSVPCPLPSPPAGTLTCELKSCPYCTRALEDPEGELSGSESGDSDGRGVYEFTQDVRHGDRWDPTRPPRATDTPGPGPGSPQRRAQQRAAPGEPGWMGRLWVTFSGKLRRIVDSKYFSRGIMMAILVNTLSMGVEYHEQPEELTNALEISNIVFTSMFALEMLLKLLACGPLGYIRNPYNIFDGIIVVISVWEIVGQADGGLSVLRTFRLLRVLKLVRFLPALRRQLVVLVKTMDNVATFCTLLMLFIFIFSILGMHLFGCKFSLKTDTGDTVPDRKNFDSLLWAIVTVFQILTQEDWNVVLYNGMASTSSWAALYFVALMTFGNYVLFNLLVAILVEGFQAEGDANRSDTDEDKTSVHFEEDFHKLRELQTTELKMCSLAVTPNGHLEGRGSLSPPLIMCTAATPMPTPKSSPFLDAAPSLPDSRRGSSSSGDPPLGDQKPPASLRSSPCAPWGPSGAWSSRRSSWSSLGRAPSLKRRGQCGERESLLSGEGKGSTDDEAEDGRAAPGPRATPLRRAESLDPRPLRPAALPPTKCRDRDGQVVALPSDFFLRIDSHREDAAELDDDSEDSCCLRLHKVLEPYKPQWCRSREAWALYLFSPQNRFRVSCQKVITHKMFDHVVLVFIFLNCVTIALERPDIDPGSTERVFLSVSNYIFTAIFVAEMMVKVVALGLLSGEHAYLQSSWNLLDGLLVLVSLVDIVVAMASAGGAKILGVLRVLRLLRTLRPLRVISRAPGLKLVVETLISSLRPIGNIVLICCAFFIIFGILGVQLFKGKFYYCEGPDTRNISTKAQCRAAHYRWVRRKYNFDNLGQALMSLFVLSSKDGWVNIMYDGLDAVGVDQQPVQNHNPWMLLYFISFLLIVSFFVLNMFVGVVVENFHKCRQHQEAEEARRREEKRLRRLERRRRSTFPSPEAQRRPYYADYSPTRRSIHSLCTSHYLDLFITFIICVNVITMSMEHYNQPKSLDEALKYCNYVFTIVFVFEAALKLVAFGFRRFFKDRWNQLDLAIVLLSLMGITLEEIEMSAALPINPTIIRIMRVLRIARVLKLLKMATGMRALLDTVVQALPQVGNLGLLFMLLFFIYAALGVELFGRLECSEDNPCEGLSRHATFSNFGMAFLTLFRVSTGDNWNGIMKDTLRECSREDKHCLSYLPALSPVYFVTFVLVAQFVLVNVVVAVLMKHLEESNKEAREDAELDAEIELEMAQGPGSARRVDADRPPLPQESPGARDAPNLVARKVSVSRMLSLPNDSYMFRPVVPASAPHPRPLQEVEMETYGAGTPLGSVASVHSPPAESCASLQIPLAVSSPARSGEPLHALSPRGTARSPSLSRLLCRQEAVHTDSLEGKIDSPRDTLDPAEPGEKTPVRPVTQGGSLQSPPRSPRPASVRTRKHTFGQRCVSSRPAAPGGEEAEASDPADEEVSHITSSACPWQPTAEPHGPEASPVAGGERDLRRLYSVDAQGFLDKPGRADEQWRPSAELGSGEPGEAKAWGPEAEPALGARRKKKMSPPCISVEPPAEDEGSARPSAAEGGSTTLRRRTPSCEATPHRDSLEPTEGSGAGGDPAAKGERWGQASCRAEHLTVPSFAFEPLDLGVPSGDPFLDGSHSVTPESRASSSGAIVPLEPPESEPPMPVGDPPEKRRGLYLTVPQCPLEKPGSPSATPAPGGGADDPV
For `Cc1nn(C)cc1C(=O)NNC(=S)Nc1ccc(Cl)cc1`, the B-score was -0.0884 (inactive).

Turning to `NC(=O)C1=C[C@@H](c2csc3ccccc23)C[C@@H](OCc2ccc(CO)cc2)O1`, the B-score was -0.0524 (inactive).

`CSc1cccc(NC(=O)CSc2ccccc2)c1`: the B-score was -6.09 (active). On to `CCCCC1=CC2=CC(=O)C(C)(OC(=O)CC)C(=O)C2=CN1CCCOC(C)C` (configuration not stated), for which the B-score is 0.761 (inactive).

`Brc1ccc(C2=CC(c3ccco3)n3ncnc3N2)cc1` (configuration not stated): the B-score was -4.77 (active). With `CCC(=O)NC(=Nc1nc2ccccc2s1)NC(=O)CC` the figure was -0.485 (inactive). The figure for `Cc1ccc(C(C(=O)NC2CCCC2)N(Cc2ccco2)C(=O)CCC(=O)Nc2ccccn2)cc1` (configuration not stated) is 0.124 (inactive). With `CCOc1cc(C)c(Cl)cc1S(=O)(=O)n1nnc2ccccc21`, the B-score was -2.51 (inactive).

Turning to `C=C(C)Cn1c(SCC(=O)NCc2ccco2)nc2sc3c(c2c1=O)CCC3`, the B-score was -0.92 (inactive). The figure for `O=C(/C=C\NCC(=O)c1ccccc1)c1ccccc1` is 0.368 (inactive); for `Cc1ccc(C)c(NC(=O)C2Cc3ccccc3CN2C(=O)OCc2ccccc2)c1` (configuration not stated) it is -6.09 (active); for `COc1cc(/C=N/O)cc(Br)c1OS(=O)(=O)c1ccc(C)cc1` it is -2.65 (inactive). Consider `O=C(COc1ccccc1)NCc1ccc2c(c1)OCO2`, for which the B-score was -1.91 (inactive). With `O=C(CN1CCCCC1)N1c2ccccc2Sc2ccc(C(F)(F)F)cc21`, the B-score was -2.51 (inactive).

As for `Cc1ccc(CNC(=O)c2ccc3c(c2)S(=O)(=O)c2ccccc2C3=O)cc1`, the B-score is 0.00734 (inactive).

As to `C=CCn1c(SCc2c(C(=O)OC)sc(N)c2C(=O)OC)nnc1-c1ccc(Cl)cc1`, the B-score is -3.5 (active). The figure for `CSc1ccc(S(=O)(=O)NCc2ccc(Cl)cc2)cc1` is -1.35 (inactive); for `O=C(CSc1nnc(-c2cccnc2)n1CCc1ccccc1)NCc1ccccc1` it is 0.107 (inactive); for `O=C(c1cccs1)N1CCN(Cc2ccc3c(c2)OCO3)CC1` it is 0.274 (inactive). With `C=C(C)Cn1c(C)cc(C)c(S(=O)(=O)c2ccccc2C)c1=O` the figure was -4.84 (active); with `Cc1ccc(-c2cc(=O)c3ccc(Cl)cc3[nH]2)cc1`, -0.0223 (inactive). For the molecule `COC(=O)c1cc(OC)ccc1-c1ccc(OC)cc1`, the B-score is 0.191 (inactive). The figure for `O=c1c(-c2ccccc2)coc2cc(O)ccc12` is 1.09 (inactive); for `CC(C)[C@@H]1NC(=O)c2cc([N+](=O)[O-])cc(I)c2NCCC[C@@H](C(=O)NC(CC(=O)O)C(N)=O)NC(=O)[C@H](CO)NC1=O` (some centres not stated) it is 0.105 (inactive); for `CSc1ccc(S(=O)(=O)Nc2cccc(F)c2)cc1` it is -4.09 (active). With `Cc1ccc(C2(c3ccc(C)cc3)NC(=O)N(Cc3c(C)noc3C)C2=O)cc1` the figure was -6.31 (active); with `COC(=O)c1ccccc1OCC(=O)N1CCN(c2ccc(Cl)cc2)CC1`, -1.9 (inactive); with `Cc1ccc2cc(CCNC(=O)c3ccc4c(c3)OCO4)c(=O)[nH]c2c1`, 0.446 (inactive). Turning to `Cc1cnc(NC(=O)CSc2c(Cl)cccc2Cl)s1`, the B-score was -0.466 (inactive). With `C=CCn1c(SCn2nnc3ccccc3c2=O)nnc1-c1ccc(Cl)cc1` the figure was -1.02 (inactive); with `Cc1nn(C)cc1/C=N/NC(=O)c1sc2ccccc2c1Cl`, 2.17 (inactive); with `CCN(c1ccccc1)S(=O)(=O)c1ccc(NC(=O)C(C)(C)C)cc1`, -0.778 (inactive).

For the molecule `COCCn1c(-c2ccc(OC)c(OC)c2)nc2ccccc21`, the B-score was 0.414 (inactive). The figure for `Cc1ccc(Cn2c(NC(=O)c3ccco3)nc3ccccc32)cc1` is 1.58 (inactive); for `C[C@H]1CC[C@]2(O[C@@H](CCO)C[C@@H](O)[C@@H]2O)O1` it is -0.0046 (inactive). The figure for `O=C(CN1C(=O)NC2(CCCC2)C1=O)Nc1ccc(F)c(F)c1F` is 0.274 (inactive); for `Cc1cnc(NC(=O)CSc2nnc(-c3ccccc3)n2Cc2ccccc2)s1` it is -2.37 (inactive); for `Cc1ccccc1CSCCNC(=O)c1ccc(N(C)S(=O)(=O)c2ccccc2)cc1` it is -5.82 (active). With `Cn1cccc1Cc1nnc(SCC(=O)NCCc2ccccc2)n1-c1ccc(F)cc1` the figure was -2.55 (inactive); with `O=C(CSc1nnc(-c2ccccc2)o1)N1CCOCC1`, -0.483 (inactive); with `CCOc1c2ccc(C(=O)NCc3ccc(OC(F)(F)F)cc3)cc2nn1C`, -1.9 (inactive). On to `CN1CCN(S(=O)(=O)c2ccc(N3CCN(S(=O)(=O)c4cccs4)CC3)nc2)CC1`, for which the B-score is 1.73 (inactive). The figure for `CN(C(=O)CC(NC(=O)c1ccccc1)(c1ccccc1)c1ccccc1)c1ccccc1` is -8.96 (active); for `O=C(NCc1ccco1)c1ccc(CS(=O)(=O)Cc2ccc(F)cc2)o1` it is 1.27 (inactive); for `CCOC(=O)c1ccc(NC(=O)c2nc[nH]c2C(=O)NCc2ccccc2)cc1` it is -0.706 (inactive). `CCOC(=O)N1CCN(C(=O)CN(c2ccc(C)c(C)c2)S(=O)(=O)c2ccccc2)CC1`: the B-score was -1.16 (inactive).

Turning to `O=C(O)c1cnn2c(C(F)(F)F)cc(-c3ccccc3)nc12`, the B-score is 1.18 (inactive). The figure for `CCn1c(Cc2ccccc2)nnc1SCC(=O)Nc1ccccc1` is 0.0752 (inactive); for `COc1ccc(CCNC(=O)C2CCCN(Cc3nc(-c4cccc(Cl)c4)oc3C)C2)cc1OC` (configuration not stated) it is -3.48 (active); for `C/C=C\C=C\C(=O)N1CC2(CC(c3cccc(NC(=O)/C(C)=C\C)c3)=NO2)C[C@H]1C(N)=O` (some centres not stated) it is 0.133 (inactive).

For `COc1ccccc1NC(=S)NC(=O)C(C)C`, the B-score was 0.35 (inactive).

Regarding `O=[N+]([O-])c1ccc(NCCCN2CCOCC2)c(Cl)c1`, the B-score was 0.715 (inactive). Consider `COc1cccc(N(C(=O)c2ccn[nH]2)C2(C(=O)Nc3c(C)cccc3C)CCCCC2)c1`, for which the B-score is -4.96 (active). The figure for `O=C(CSc1nnc(-c2cccnc2)n1Cc1ccco1)c1ccc(Cl)cc1` is 0.695 (inactive); for `Cc1ccc(-c2cc(=O)c3ccc(F)cc3[nH]2)cc1` it is -1.19 (inactive).

As for `Cc1nc(SCC(=O)c2ccccc2)c([N+](=O)[O-])[nH]1`, the B-score was 0.184 (inactive). With `Cc1ccc(/C=N\n2c(-c3ccccc3)n[nH]c2=S)s1` the figure was -0.0777 (inactive).

Turning to `COc1ccc(N2CCN(C(=O)CCc3nc(-c4ccc(C)cc4)no3)CC2)cc1`, the B-score was -3.49 (active). The figure for `CCN1CCN(CCCCOc2ccccc2F)CC1` is 0.893 (inactive). For the molecule `O=C1N=C2SCCN2/C1=C\c1c(Cl)cccc1Cl`, the B-score was -7.62 (active).

On to `CCCc1nc2ccccc2c(=O)n1/N=C/c1ccc(O)c(O)c1`, for which the B-score is 0.0906 (inactive). With `Cc1ccc2cc(CCNC(=O)c3c(-c4ccccc4Cl)noc3C)c(=O)[nH]c2c1` the figure was -4.54 (active). Consider `CCc1nnc(SCc2cccc(F)c2)nc1CC`, for which the B-score is -2.53 (inactive). For the molecule `Cc1ccccc1NC(=O)CNc1ccccc1N1CCCCC1`, the B-score was -8.5 (active).

As to `COc1ccc(C(=O)CN2C(=O)NC(C)(c3ccc(C)cc3)C2=O)cc1OC` (configuration not stated), the B-score was -0.586 (inactive). Consider `CCc1ccc2ncc(C(=O)c3ccccc3)c(N3CCOCC3)c2c1`, for which the B-score was -0.907 (inactive). With `CCN(CC)S(=O)(=O)c1ccc(NC(=O)CN(c2cccc(F)c2)S(C)(=O)=O)cc1` the figure was -6.56 (active). The figure for `COC(=O)C1=C(Nc2ccc(OC)cc2)C=C(C)C(C(=O)OC)C1c1ccc(C)cc1` (configuration not stated) is -5.75 (active); for `Cc1ccc(-c2csc(NC(=O)c3cccs3)n2)cc1` it is -1.5 (inactive). Take `CCOC(=O)C1CCCN(C(=O)CN(c2ccc(OC)cc2)S(=O)(=O)c2c(C)noc2C)C1` (configuration not stated): the B-score was 0.012 (inactive). The figure for `Cc1ccc(-n2c(C)cc(/C=C(\C#N)C(=O)NCC3CCCO3)c2C)cc1` (configuration not stated) is -1.95 (inactive).

For `CCOc1cc(-c2noc(CCC(=O)N3CCOCC3)n2)ccc1OC`, the B-score was 0.164 (inactive). Take `O=C(Nc1ccc(Oc2ccccc2)cc1)c1ccco1`: the B-score is -0.246 (inactive). The figure for `CC(=O)N1CCN(C(=O)Nc2cccc(C(F)(F)F)c2)CC1` is 0.454 (inactive). Take `O=c1c2ccccc2c(-c2ccc(Br)cc2)nn1Cc1ccccc1`: the B-score was 0.372 (inactive).

Turning to `COC(=O)CNC(=O)c1ccccc1[N+](=O)[O-]`, the B-score was 2.22 (inactive).

As to `O=C(Nc1ccc(Cl)cc1)N1CCc2[nH]c3ccccc3c2C1`, the B-score is -6.38 (active).

For the molecule `COC(=O)c1sccc1NC(=O)CSc1ccccc1NS(=O)(=O)c1cc(Cl)ccc1Cl`, the B-score is -4.82 (active). The figure for `COc1cc(NS(=O)(=O)c2ccc(N=Cc3c(C)[nH]n(-c4ccccc4)c3=O)cc2)nc(OC)n1` is 1.56 (inactive); for `CCS(=O)(=O)n1nc(-c2ccc(OC)cc2)nc1SC` it is -0.316 (inactive). For the molecule `Cc1ccc(N(CC(=O)Nc2cccc(N(C)S(C)(=O)=O)c2)S(C)(=O)=O)cc1`, the B-score was 1.01 (inactive). Take `CC[C@H](C)[C@@H](C(=O)N1CCNCC1)n1cc([C@@H](N)Cc2ccc(O)cc2)nn1`: the B-score is 0.0182 (inactive). The figure for `O=C(CN1CCN(C(=O)c2ccco2)CC1)Nc1ccc(Cl)c(C(F)(F)F)c1` is -6.28 (active); for `COCCN1C(=O)N[C@@H](CCc2ccccc2)[C@H](C(C)=O)[C@H]1C` it is 0.713 (inactive).

With `CSc1cc(C)n(-c2ccccc2C)c(=S)c1C(C)=O`, the B-score is 0.0764 (inactive). Take `Cc1nnc(SCC(=O)N2CCc3ccccc3C2)s1`: the B-score was 0.719 (inactive). Turning to `O=C(CN1CCN(S(=O)(=O)/C=C/c2ccccc2)CC1)NC(=O)NCc1ccco1`, the B-score is 0.253 (inactive). Take `CNC(=O)CSc1nnc(CCc2ccccc2)n1-c1ccccc1`: the B-score is -0.00574 (inactive). Take `CC1=CC(C)(C)N(C(=O)CSc2nccn2C)c2cc(C)ccc21`: the B-score was -0.49 (inactive).

For the molecule `O=C(c1ccccc1)N1CCN(C(=O)N2CCCCC2)CC1`, the B-score is 1.15 (inactive). As for `CCN(CC)c1ccc(NC(=O)c2ccc(Cl)nc2)cc1`, the B-score is -0.986 (inactive). `N#Cc1ccc(-c2ccc(F)cc2)nc1Sc1ccccc1`: the B-score was -0.0447 (inactive).
